Several values for one entry are separate records, joined by “and”; a condition that tells them apart may be missing. Equal entries are not always repeated. Values without a mark were called inactive. Records with an inconclusive call do not appear. A call without a number means that no potency is given here. Activity calls are given as the source filed them. Unless noted, calls follow the shape of the dose curve; as a rule, active = well fitted curve in the direction sought with a large enough effect; inconclusive = small, poorly fitted or top-dose-only effect, or another doubt; inactive = no such curve, though single readings can be large; an effect the other way counts as inactive or inconclusive.
What was measured:
[1] = Cell Viability - N2a (AID 540); conditions: N2a mouse neuroblastoma cell viability; activity change, negative = cytotoxicity: at 92.2 µM (top of the series);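 also: cells exposed to compound for 40 h at 37 °C; nearly all actives have a fitted effect of over 45% in size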
Procedure, shortened: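 In this qHTS cytotoxicity screen, ATP-dependent luciferase luminescence reports viable N2a cells after a 40 hr compound exposure in complete culture medium. Potencies are AC50 values from standard Hill equation fits.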

[2] = Cell Viability - Renal Proximal Tubule (AID 545); conditions: renal proximal tubule cells viability, primary cells of rat origin; at 91.7 µM (top of the series);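 also: cells exposed to compound for 40 hours; nearly all actives have a fitted effect of over 40% in size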
Procedure, shortened: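 Rat kidney proximal tubule cells, freshly isolated; 1000 cells/well, 5 hr settle, compound 40 hr 37 °C. CellTiter-Glo 20 min RT, luminescence read. AC50 by standard Hill fit.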

[3] = Cellular Toxicity (caspase-3) Jurkat (AID 655); conditions: Jurkat caspase-3 activation, luminescence, DMSO = 0%, tamoxifen = 100%; at 92.2 µM (top of the series);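 also: cells exposed to compound for 16 h at 37 °C before reading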
Procedure, shortened: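 Luminescent caspase-3/7 readout (aminoluciferin substrate cleavage) in human T-cell leukemia Jurkat cells after 16 hr compound exposure. Concentration-response normalized to DMSO and 100 uM tamoxifen; AC50 by standard Hill equation.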

[4] = MultiTox-Fluor Cytotoxicity Assay - LYMP1-002 - Live Cells (AID 955)
Procedure, shortened: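 In this qHTS viability format, lymphoblastoid cells (LYMP1-002, human) received compound for 16 hr at 37 C. Fluorogenic GF-AFC cleavage by viable cells was detected at 405/510 nm after 1 h at room temperature.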

[5] = MultiTox-Fluor Cytotoxicity Assay - LYMP1-003 - Dead Cells (AID 961); also: nearly all actives have a fitted effect of over 70% in size
Procedure, shortened: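 LYMP1-003 human lymphoblastoid cells (2500/well) exposed to compound 16 h at 37 C in complete medium; dead-cell protease read with bis-AAF-R110 fluorescence (Ex/Em 485/520) after 60 min at room temperature. Normalized to DMSO and 15 uM tetraoctylammonium bromide; AC50 from Hill fit.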

[6] = Cell Viability - LYMP1-003 - Assay at 24 hr (AID 963)
Procedure, shortened: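 The lymphoblastoid line was treated with titrated compounds for 24 hours, and viable cell number estimated from luciferase-based ATP luminescence.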

[7] = Cell Viability - LYMP2-003 (AID 965);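 also: cells exposed to compounds for 24 h before reading; nearly all actives have a fitted effect of over 50% in size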; also: potency is read from the fitted curve at half-maximal effect
Procedure, shortened: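 CellTiter-Glo luminescence (cellular ATP) after 24 h compound exposure at 37 C in complete medium; 2500 cells/well, 5 h settling beforehand. Concentration-response fitted to standard Hill equation for AC50. Tetraoctylammonium bromide served as positive control.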

[8] = Cell Viability - LYMP2-009 (AID 968); also: nearly all actives have a fitted effect of over 55% in size; also: potency is read from the fitted curve at half-maximal effect
[9] = Cell Viability - LYMP2-015 (AID 971); also: nearly all actives have a fitted effect of over 55% in size
Procedure, shortened: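 AC50 values reflect Hill-model fits of ATP-based luminescence (CellTiter-Glo) from a human lymphoblastoid line, 2500 cells/well, treated 24 hr at 37 C.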

[10] = Cell Viability - LYMP2-019 (AID 973); also: nearly all actives have a fitted effect of over 55% in size; also: potency is read from the fitted curve at half-maximal effect
Procedure, shortened: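 AC50 values come from Hill-equation modelling of qHTS concentration-response curves, where viability is measured as luciferase-based ATP luminescence in the lymphoblastoid line after 24 hr compound exposure in complete culture medium.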

[11] = Cell Viability - LYMP2-021 (AID 974);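 also: compound exposure lasts 24 hours at 37 °C; nearly all actives have a fitted effect of over 55% in size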; also: potency is read from the fitted curve at half-maximal effect
Procedure, shortened: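 In qHTS format, compounds are tested against 2500 lymphoblastoid cells per well for 24 h; viable cell number is inferred from ATP-driven luciferase light, and Hill-equation fitting yields AC50 values.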

[12] = Cell Viability - LYMP2-025 (AID 976); also: potency is read from the fitted curve at half-maximal effect
Procedure, shortened: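 Luminescent ATP readout after 24 hr treatment of a human lymphoblastoid line (LYMP2-025, 2500 cells/well, 37 C). Reagent developed 30 min at room temperature; AC50 fitted with the Hill equation.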

[13] = Cell Viability - LYMP2-002 (AID 977)
Procedure, shortened: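 Human lymphoblastoid cells, 2500/well, complete medium; 5 h 37 C settle; compound 24 h 37 C; CellTiter-Glo, 30 min RT; luminescence. Decrease in ATP = cytotoxicity; AC50 via Hill equation.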

[14] = Cell Viability - LYMP2-006 (AID 978); also: nearly all actives have a fitted effect of over 60% in size
Procedure, shortened: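 qHTS, 1536-well; 2500 cells/well, 5 hr 37 C; cpd 24 hr 37 C; CellTiter-Glo 30 min RT; luminescence. Tetraoctylammonium bromide pos. ctrl. AC50 via Hill eqn.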

[15] = Cell Viability - LYMP2-008 (AID 980); also: nearly all actives have a fitted effect of over 60% in size; also: potency is read from the fitted curve at half-maximal effect
Procedure, shortened: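 Measured: ATP-dependent luminescence, proportional to viable cell number, in human lymphoblastoid cells treated 24 hr with compound in complete culture medium. Values are AC50s from Hill-equation modelling of qHTS titrations.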

[16] = Cell Viability - LYMP2-016 (AID 984)
Procedure, shortened: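 qHTS, 1536-well: 2500 LYMP2-016 cells/well, 5 hr 37 C, compound added, 24 hr 37 C, CellTiter-Glo 30 min RT, luminescence. Tetraoctylammonium bromide positive control. AC50 via Hill fit.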

[17] = Cell Viability - LYMP1-002 - Assay at 40 hr (AID 994); also: nearly all actives have a fitted effect of over 60% in size; also: potency is read from the fitted curve at half-maximal effect
Procedure, shortened: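 Concentration-dependent ATP loss after 40 hr treatment at 37 C defined toxicity; AC50 values were obtained by fitting the standard Hill equation.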

[18] = target: Voltage-gated inwardly rectifying potassium channel KCNH2 (Homo sapiens) (UniProt Q12809); assay: qHTS Assay for Small Molecule Inhibitors of the Human hERG Channel Activity (AID 588834);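 also: top concentration of the series differs between compounds; lower thallium flux fluorescence means stronger hERG block; nearly all actives have a fitted effect of over 50% in size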
Chain of Voltage-gated inwardly rectifying potassium channel KCNH2 (Homo sapiens) (Q12809 whole entry, looked up): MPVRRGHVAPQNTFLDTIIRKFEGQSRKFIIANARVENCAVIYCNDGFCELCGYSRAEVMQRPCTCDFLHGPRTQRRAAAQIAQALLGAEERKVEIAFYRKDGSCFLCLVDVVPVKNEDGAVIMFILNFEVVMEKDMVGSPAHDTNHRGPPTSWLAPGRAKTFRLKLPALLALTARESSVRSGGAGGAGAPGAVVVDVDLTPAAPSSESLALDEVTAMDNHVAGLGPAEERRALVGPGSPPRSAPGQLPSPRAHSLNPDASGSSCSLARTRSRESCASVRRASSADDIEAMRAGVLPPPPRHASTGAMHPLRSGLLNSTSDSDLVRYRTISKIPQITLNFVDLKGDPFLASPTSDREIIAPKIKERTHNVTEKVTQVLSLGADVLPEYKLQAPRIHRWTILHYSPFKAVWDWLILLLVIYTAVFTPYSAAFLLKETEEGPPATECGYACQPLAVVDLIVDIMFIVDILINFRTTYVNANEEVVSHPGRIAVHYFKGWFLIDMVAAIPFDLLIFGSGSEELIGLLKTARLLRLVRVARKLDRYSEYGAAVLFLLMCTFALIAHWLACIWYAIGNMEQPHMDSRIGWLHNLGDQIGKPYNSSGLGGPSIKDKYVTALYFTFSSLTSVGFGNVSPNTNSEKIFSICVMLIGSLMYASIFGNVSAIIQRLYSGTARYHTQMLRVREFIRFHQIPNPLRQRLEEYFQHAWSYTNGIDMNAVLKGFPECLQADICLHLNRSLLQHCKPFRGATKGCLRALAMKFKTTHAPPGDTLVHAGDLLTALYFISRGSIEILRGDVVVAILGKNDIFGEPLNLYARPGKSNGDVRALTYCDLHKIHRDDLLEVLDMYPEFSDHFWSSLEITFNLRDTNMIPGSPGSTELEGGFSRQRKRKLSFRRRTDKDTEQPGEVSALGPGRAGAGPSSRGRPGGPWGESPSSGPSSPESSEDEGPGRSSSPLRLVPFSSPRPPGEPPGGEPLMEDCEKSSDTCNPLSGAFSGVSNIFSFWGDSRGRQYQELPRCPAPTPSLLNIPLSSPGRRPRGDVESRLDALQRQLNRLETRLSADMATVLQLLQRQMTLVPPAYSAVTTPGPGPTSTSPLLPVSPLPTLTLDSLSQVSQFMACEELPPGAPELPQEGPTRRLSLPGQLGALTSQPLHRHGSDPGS
Procedure, shortened: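 Thallium-flux (FluxOR) read-out on FDSS: fluorescence read 10 s before and 2 min after stimulation buffer. hERG-BacMam-transduced U2OS cells, compound exposure about 10 min. AC50 by standard Hill equation.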

[19] = qHTS assay for small molecule agonists of the antioxidant response element (ARE) signaling pathway measured by Nrf2-dependant transcriptional activity (AID 720636; active = well fitted curve in the direction sought with a large enough effect in the repeat runs; an effect the other way counts as inactive or inconclusive)
Procedure, shortened: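 ARE-luc HepG2 cells carrying an Nrf2-responsive luciferase reporter, in medium with 1% dialyzed FBS, exposed to compound for 16 hr at 37 C, 5% CO2. Luminescence read 30 min after ONE-Glo addition.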

[20] = target: Thyroid hormone receptor beta (Homo sapiens) (UniProt P10828); assay: qHTS assay for small molecule agonists of thyroid hormone receptor beta signaling (AID 588545; calls by dose curve)
Chain of Thyroid hormone receptor beta (Homo sapiens) (P10828 whole entry, looked up): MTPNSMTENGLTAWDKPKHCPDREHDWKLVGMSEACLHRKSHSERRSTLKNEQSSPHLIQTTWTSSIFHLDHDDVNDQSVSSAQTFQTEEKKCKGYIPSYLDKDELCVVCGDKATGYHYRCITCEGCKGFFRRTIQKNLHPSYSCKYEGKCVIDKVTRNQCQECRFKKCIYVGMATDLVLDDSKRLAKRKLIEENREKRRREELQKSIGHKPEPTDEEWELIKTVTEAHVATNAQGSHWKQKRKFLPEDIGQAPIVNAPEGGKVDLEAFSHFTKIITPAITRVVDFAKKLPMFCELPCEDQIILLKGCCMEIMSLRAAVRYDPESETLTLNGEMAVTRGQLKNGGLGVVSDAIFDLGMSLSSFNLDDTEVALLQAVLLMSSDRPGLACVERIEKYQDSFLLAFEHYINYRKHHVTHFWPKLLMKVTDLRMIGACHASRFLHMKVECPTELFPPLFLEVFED
Procedure, shortened: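 In this cell-based screen, titrated compounds act on HEK 293 cells held in medium with 2% charcoal/dextran FBS, NEAA and pyruvate for 18 hrs at 37 C. Responses are expressed relative to T3 (10 nM) as 100% and basal DMSO as 0%.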

Structure (SMILES) | activity change, negative = cytotoxicity [1] | activity change, negative = cytotoxicity [2] | caspase-3 activation [3] | Potency [4] | Potency [5] | Potency [6] | Potency [7] | Potency [8] | Potency [9] | Potency [10] | Potency [11] | Potency [12] | Potency [13] | Potency [14] | Potency [15] | Potency [16] | Potency [17] | Potency [18] | Potency [19] | outcome [20]
CCO[Si](CCCN)(OCC)OCC | -19% | -12% | 1.79% | inactive | inactive | inactive | inactive | inactive | inactive | inactive | inactive | inactive | inactive | inactive | inactive | inactive | inactive | inactive | inactive | 
CC1(C)CC(N=C=O)CC(C)(CN=C=O)C1 (configuration not stated) | 6.51% | 13.5% | 0.941% | inactive | inactive | inactive | inactive | inactive | inactive | inactive | inactive | inactive | inactive | inactive | inactive | inactive | inactive | inactive | inactive | inactive
CCC(C)c1ccccc1O (configuration not stated) | 0.301% and 2.4% | 2.94% and 2.27% | 0.687% and -0.479% | inactive | inactive | inactive | inactive | inactive | inactive | inactive | inactive | inactive | inactive | inactive | inactive | inactive | inactive | inactive | inactive | inactive
Nc1ccc(S(=O)(=O)O)cc1 | -1.94% | -9.81% | 0.897% | inactive | inactive | inactive | inactive | inactive | inactive | inactive | inactive | inactive | inactive | inactive | inactive | inactive | inactive | inactive | inactive | inactive
Cc1ccc([N+](=O)[O-])cc1N | -2.12% | -8.34% | -0.45% | inactive | inactive | inactive | inactive | inactive | inactive | inactive | inactive | inactive | inactive | inactive | inactive | inactive | inactive | inactive | inactive | inactive
Nc1ccc(Cl)cc1Cl | 7.32% | -0.932% | 0.852% | inactive | inactive | inactive | inactive | inactive | inactive | inactive | inactive | inactive | inactive | inactive | inactive | inactive | inactive | inactive | inactive | inactive
NC1=NC(S)C2N=CN=C2N1 (configuration not stated) |  |  |  |  |  |  | 6.31 µM (active) | 15.8 µM (active) |  | 10 µM (active) | 15.8 µM (active) | 3.16 µM (active) |  |  | 3.16 µM (active) |  | 2 µM (active) | inactive | inactive | inactive
CCCCC(CC)CN (configuration not stated) | -20.4% and 2.62% | -8.31% and 1.31% | -1.36% and 1.48% | inactive | inactive | inactive | inactive | inactive | inactive | inactive | inactive | inactive | inactive | inactive | inactive | inactive | inactive | inactive | inactive | inactive
COC(=O)CCCCC(=O)OC | 4.03% | 5.83% | 2.55% | inactive | inactive | inactive | inactive | inactive | inactive | inactive | inactive | inactive | inactive | inactive | inactive | inactive | inactive | inactive | inactive | inactive
c1ccc2c(c1)c1cccc3ccc4cccc2c4c31 | 3.28% | -12.3% | 0.0871% | inactive | inactive | inactive | inactive | inactive | inactive | inactive | inactive | inactive | inactive | inactive | inactive | inactive | inactive | inactive |  | 
O=C(O)CC(C(=O)O)C(CC(=O)O)C(=O)O (configuration not stated) | -8.87% | -9.72% | -0.624% | inactive | inactive | inactive | inactive | inactive | inactive | inactive | inactive | inactive | inactive | inactive | inactive | inactive | inactive | inactive | inactive | inactive
O=C(/C=C/c1ccc(O)c(O)c1)O[C@@H](C(=O)O)[C@@H](OC(=O)/C=C/c1ccc(O)c(O)c1)C(=O)O | -0.47% | -5.23% | 1.83% | inactive | inactive | inactive | inactive | inactive | inactive | inactive | inactive | inactive | inactive | inactive | inactive | inactive | inactive | inactive | inactive | inactive
S=C1NC=NC2N=CNC12 (configuration not stated) |  |  | 20.1% | inactive | inactive |  |  |  | inactive |  |  |  | inactive | inactive |  | inactive |  | inactive | inactive | inactive
COC(=O)c1ccc(C=O)cc1 | -4.37% | -14.2% | 13.7% | inactive | inactive | inactive | inactive | inactive | inactive | inactive | inactive | inactive | inactive | inactive | inactive | inactive | inactive | inactive | inactive | inactive
CCO | -0.0856% | -3.41% | -0.073% | inactive | inactive | inactive | inactive | inactive | inactive | inactive | inactive | inactive | inactive | inactive | inactive | inactive | inactive | inactive | inactive | inactive

From PubChem BioAssay (NCATS)
